From PubChem BioAssay (NCI)
This is part of a sample that, as a whole, favours compounds with a hit. Of some 79,000 tested, about 15% had one in any assay. Calls of active or inactive are those of the source. Rule as the data show it: active = growth inhibition above about 70%; inactive = the rest.

Key:
[1] = NCI Yeast Anticancer Drug Screen. Data for the rad50 strain (AID 155);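 also: 0% = growth of vehicle-only cultures of the same strain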; conditions: S. cerevisiae rad50 strain growth inhibition; at 50.0 µM; active compounds read high
Procedure, shortened: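 Yeast carrying a defined DNA repair defect were exposed to test compounds, and growth was compared with vehicle-treated controls to give percent inhibition.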

[2] = NCI Yeast Anticancer Drug Screen. Data for the mec2-1 strain (AID 157); conditions: S. cerevisiae mec2-1 strain, at 50.0 µM, active compounds read high
Procedure, shortened: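 Compounds were applied to mec2-1 yeast cells. Their growth was then compared with that of vehicle-treated cultures to give growth inhibition.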

[3] = NCI Yeast Anticancer Drug Screen. Data for the sgs1 mgt1 strain (AID 161);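 also: 0% = growth of cultures given vehicle only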; conditions: S. cerevisiae sgs1 mgt1 strain, at 50.0 µM, active compounds read high
Procedure, shortened: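 Growth of a repair-deficient yeast mutant was monitored after compound treatment and expressed as inhibition relative to vehicle-treated cultures.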

[4] = NCI Yeast Anticancer Drug Screen. Data for the cln2 rad14 strain (AID 165);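 also: 0% = growth equal to vehicle treated cultures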; conditions: S. cerevisiae cln2 rad14 strain, at 50.0 µM, active compounds read high
Procedure, shortened: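 Strain: cln2 rad14 yeast, altered in cell cycle control and DNA damage repair. Read-out: growth inhibition vs vehicle.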

[5] = NCI Yeast Anticancer Drug Screen. Data for the bub3 strain (AID 167); conditions: S. cerevisiae bub3 mutant strain, at 50.0 µM, active compounds read high
Procedure, shortened: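 Compounds were applied to a genetically altered yeast strain carrying a cell-cycle control defect. Growth inhibition was scored against vehicle-treated controls.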

[6] = NCI Yeast Anticancer Drug Screen. Data for the mlh1 rad18 strain (AID 175); conditions: S. cerevisiae mlh1 rad18 strain growth inhibition; at 50.0 µM; active compounds read high
Procedure, shortened: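 A repair-deficient yeast strain is exposed to test compound, and growth is scored relative to vehicle-treated controls.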

Measured: growth inhibition

OCC1CCCN2CCCCC12 (configuration not stated)
inactive: [1] 1.2% | [2] 0.35% | [3] -4.2% | [4] -39.1% | [5] -20.4% | [6] 7.35%

COC(=O)[C@H]1[C@H]2CCOC1(c1cc(OC)c(OC)c(OC)c1)c1cc3c(cc1[C@H]2O)OCO3
inactive: [1] -5.55% | [2] -63% | [3] -21.6% | [4] -14.3% | [5] -38% | [6] -0.6%

CC1=CC(=Nc2ccc(N(CCCl)CCCl)cc2)C=CC1=O
inactive: [1] -6.1% | [2] 33.2% | [3] -28.4% | [4] 14.2% | [5] -7.9% | [6] 5.35%

C/C=C1/CN2C3C[C@H]1C(CO)(C(=O)OC)[C@H]2Cc1c3n(C)c2ccccc12 (some centres not stated)
inactive: [1] -1.2% | [2] -4.35% | [3] 16.7% | [4] -0.1% | [5] 7% | [6] -8.9%

CCOC(=S)S.[Cu+2]
inactive: [1] 2.55% | [2] 4.1% | [3] -2.85% | [4] -33.6% | [5] -36% | [6] -17.1%

SCc1ccccc1.[Cu+2]
inactive: [1] -1.4% | [2] -15.9% | [3] -0.45% | [4] -35.1% | [5] -50.7% | [6] -2.75%

O=S(=O)(O)c1ccc(Cl)cc1
inactive: [1] -0.45% | [2] -3.2% | [3] -1.15% | [4] 23.1% | [5] 0.3% | [6] 9.1%

COc1ccc2c(c1)c(CC(C)[N+](=O)[O-])c(C)n2Cc1ccccc1 (configuration not stated)
inactive: [1] 6.5% | [2] 8.35% | [3] 5.65% | [4] -9.95% | [5] -3.3% | [6] 6.9%

CC[N+]1(CC)CC[N+](CC)(CC)CC1 (tested in a mixture with another compound)
inactive: [1] 6.1% | [2] -28.8% | [3] 4.85% | [4] 0.45% | [5] -0.95% | [6] 29.1%

CCCCCCCCCCCCCCCCCC(=O)[O][Pb]([CH3])([CH3])[CH3]
inactive: [1] 0.8% | [2] 0.5% | [3] 18.8% | [4] 21.6% | [5] 2.8% | [6] 13.1%

O=[N+]([O-])c1ccc(OCc2ccc(S(=O)(=O)F)cc2Cl)c(Cl)c1
inactive: [1] 1.45% | [2] -2.95% | [3] -3.15% | [4] 20.6% | [5] -3.55% | [6] -3.6%

COc1ccc2c(c1)CCC1C2CCC2(C)C1CCC21CCNP(=O)(N(CCCl)CCCl)O1 (configuration not stated)
active: [1] 72% | [3] 72.2%
inactive: [2] 31.4% | [4] 23.3% | [5] 22.4% | [6] 38.7%

O=C(O)c1ccc(CI)cc1
inactive: [1] -9.6% | [2] -11.9% | [3] 6% | [4] 9% | [5] 15.2% | [6] -16.9%

c1c2c(cc3c1OCO3)-c1cc3ccc4c(c3c[n+]1CC2)OCO4
inactive: [1] 9.2% | [2] -9.1% | [3] 0.35% | [4] 4.9% | [5] -48.5% | [6] -52.5%

CC(C)(C(=O)c1ccccc1)N1CC1
inactive: [1] -0.65% | [2] 2.8% | [3] -4.75% | [4] -10.6% | [5] -23.6% | [6] -8.25%

CC1(C(=O)O)OC1c1ccccc1 (configuration not stated)
inactive: [1] 4.2% | [2] 1.2% | [3] 6.85% | [4] -11.7% | [5] 10.2% | [6] -7.7%

O=c1cc(CCl)occ1O
inactive: [1] 7.35% | [2] 19.5% | [3] 20.6% | [4] -5.75% | [5] 16.1% | [6] 15.1%

CC(CCOc1ccc2ccc(=O)oc2c1)C1=CC(=O)C(C)(C)O1 (configuration not stated)
inactive: [1] -6.1% | [2] -8.3% | [3] 21.1% | [4] 0.05% | [5] -7.25% | [6] -44.1%

CN(C)c1ccc(C(c2c(O)c3ccc(O)cc3oc2=O)c2c(O)c3ccc(O)cc3oc2=O)cc1
inactive: [1] 8.4% | [2] 7.75% | [3] 22.2% | [4] 32.7% | [5] 3.9% | [6] 11.4%

S=C(N=Nc1ccccc1)NNc1ccccc1.[Ni]
inactive: [1] 12.3% | [2] -15.3% | [3] 2% | [4] 6.25% | [5] 26.8% | [6] 0.5%

O=C1CCCN1CC#CCN1C[C@@H]2C3CCC(C3)[C@@H]2C1
inactive: [1] -2.8% | [2] -8.5% | [3] 6.25% | [4] 29.4% | [5] 17% | [6] 27.6%

CO[C@@]12[C@H](COC(N)=O)C3=C(C(=O)C(C)=C(NCCO)C3=O)N1C[C@@H]1N[C@@H]12
inactive: [1] 3.75% | [2] -27.1% | [3] 21.1% | [4] -0.4% | [5] 7.35% | [6] -7.45%

COP(=S)(c1ccccc1)N(C)C(=O)Oc1cccc(C(C)C)c1 (configuration not stated)
inactive: [1] 21.2% | [2] 30.7% | [3] 34.2% | [4] 25.8% | [5] 43.8% | [6] 45.7%

O[C@H](c1ccccc1)[C@@H](c1ccccc1)N1CCCCC1
inactive: [1] -9.85% | [2] -11.9% | [3] -3.65% | [4] -28% | [5] 41.9% | [6] -11.6%

COC(=O)c1ccccc1N
inactive: [1] 13.5% | [2] 1.95% | [3] -0.55% | [4] -29.5% | [5] -2.9% | [6] -6.75%

COC(=O)C1=COC(C)[C@H]2CN3CCc4c([nH]c5cc(OC)ccc45)C3CC12 (some centres not stated)
inactive: [1] -0.6% | [2] -9.95% | [3] -7.65% | [4] 0.9% | [5] -12.8% | [6] -9.1%

CCCCCCCCCCCCCCCC(=O)OCC1OC(OC)C2NP(=O)(N(CCCl)CCCl)OC1C2O (configuration not stated)
inactive: [1] 35.4% | [2] -13.3% | [3] -40.4% | [4] -20.9% | [5] 66.7%
active: [6] 73%

C1CCN2CC3CONC3C2C1 (configuration not stated)
inactive: [1] -11.3% | [2] -7.5% | [3] 2.05% | [4] 13.7% | [5] -6.2% | [6] -3.05%

CCCCSP(=O)(SCCCC)N1CCCCC1
active: [1] 98.9% | [2] 99.2% | [3] 98.8% | [4] 97.8% | [5] 98.8% | [6] 99%

CN(C)CCCc1c[nH]c2ccccc12
inactive: [1] -20.4% | [2] -6.6% | [3] -4.85% | [4] -7.5% | [5] -52.5% | [6] 8.25%

O=C(O)C1C2c3ccccc3C(c3ccccc32)C1C(=O)NCC1CC1 (configuration not stated)
inactive: [1] 51.5% | [2] 7.55% | [3] 10.4% | [4] 13.6% | [5] 21.4% | [6] 24.2%

CN1CCN(C)C12C=c1ccccc1=CC21CC1
inactive: [1] 5.05% | [2] -15.9% | [3] -45.6% | [4] -2.65% | [5] -39.9% | [6] -8.15%

COc1ccc2c(c1)CC1N(C)CCC13CCCCC23 (configuration not stated)
inactive: [1] 41.8% | [2] 19.5% | [3] -1.2% | [4] 2.1% | [5] -11.4% | [6] -70.4%

O=P1(N2CCCCC2)OCC2(CO1)COP(=O)(N1CCCCC1)OC2 (configuration not stated)
inactive: [1] -7.15% | [2] -0.6% | [3] 0.1% | [4] -7.55% | [5] -1.65% | [6] 3.2%

CC(=N\O)/C(C)=N/O.CC(=N\O)/C(C)=N/O.CC(=N\O)/C(C)=N/O.CC(=N\O)/C(C)=N/O.[Cu].[Cu]
inactive: [1] -7.15% | [2] 12.9% | [3] -22.1% | [4] -8.2% | [5] -13.9% | [6] -4.2%

O=C1CN=C(c2ccccc2)c2cc(Cl)ccc2N1
inactive: [1] -4.7% | [2] 11.9% | [3] 3.35% | [4] 16.1% | [5] 8.55% | [6] 32.2%

CCC1(CNC(=O)CN)C(=O)NC(=O)NC1=O
inactive: [1] -14.8% | [2] -0.85% | [3] -4.4% | [4] 27.4% | [5] 2.7% | [6] 21.6%
